# From PubChem BioAssay AID2315 (National Center for Advancing Translational Sciences (NCATS), 2010)
# Among all 290,000 compounds or so, about 27,000 (9.3%) were called active. Cut-off read from the data, not from the text of the source: active = inhibition mostly above about 28% (no sharp cut-off); inactive = mostly below about 43%. Shown is part of a subset that was picked to be rich in actives.
# Experiment: A qHTS for Small Molecule Inhibitors of Shiga Toxin; for inhibition: 0% is about no effect
# Details: Vero cells, Shiga toxin protein synthesis inhibition reporter; at 38.7 µM, stronger effect = higher value
row,Compound,inhibition
1,C=CCOc1ccccc1NC(=O)CN1C(=O)CNC1=O,-4.23% (inactive)
2,CS(=O)(=O)Nc1ccc(C2=NN(S(C)(=O)=O)C(c3cccs3)C2)cc1 (configuration not stated),63.1% (active)
3,COc1cc(OC)c2c(C)cc(=O)oc2c1C(CCN1CCCCC1)c1ccc(N(C)C)cc1 (configuration not stated),-4.37% (inactive)
4,Cc1cc(C)cc(C(=O)OCC(=O)NCCNC(=O)COC(=O)c2cc(C)cc(C)c2)c1,22.3% (inactive)
5,CC1CC(C)CN(c2ccc(S(=O)(=O)N3CCOCC3)cc2)C1 (configuration not stated),13.9% (inactive)
6,CCC(C)(C)C1CCC(=NNC(=O)c2ccc(Br)o2)CC1 (configuration not stated),123% (active)
7,O=C(Cc1ccc(Br)cc1)N1CCN(c2ccccn2)CC1,45.9% (active)
8,O=C(O)c1ccc(S(=O)(=O)N2CCOCC2)o1,-9.6% (inactive)
9,COc1cc(OC)c2c(c1C(CCN1CCCCC1)c1ccc(N(C)C)cc1)OC(=O)CC2c1ccc(N(C)C)cc1 (configuration not stated),-7.65% (inactive)
10,O=C(Cc1ccccc1)NCc1ccc(F)cc1,55.7% (active)
11,CCN(c1ccccc1)S(=O)(=O)c1ccc(C(=O)Nc2nccs2)cc1,-6.9% (inactive)
12,CCC(C)Sc1nc2c(cnn2-c2ccc(F)cc2)c(=O)[nH]1 (configuration not stated),-5.58% (inactive)
13,Cc1ccc(-n2[nH]c(C)c(/C=N/NC(=O)c3cccc([N+](=O)[O-])c3)c2=O)cc1C,62.4% (active)
14,Cc1cc(=O)n2[nH]c(-c3sccc3-n3c(C)ccc3C)cc2n1,34.4% (inactive)
15,CC(=O)c1ccc(N2Cc3ccccc3C2)cc1,79.3% (active)
16,COc1cc(/C=N/NC(=O)c2ccc(N3CCCC3=O)cc2)ccc1O,56.5% (active)
17,Cc1ccc(Cl)cc1NC(=O)c1ccccn1,31.5% (active)
18,CCN(CC)c1ccc(NC(=O)c2ccc(Cl)nc2)cc1,18.4% (inactive)
19,Cc1ccc2c(N)c(C(=O)c3ccccc3)sc2n1,87.1% (active)
20,Cc1ccc(S(=O)(=O)NCc2ccc(C(=O)NC3CCC(C)CC3)cc2)cc1 (configuration not stated),-2.09% (inactive)
21,Cc1noc(C)c1CSCC(=O)N(CCC(C)C)c1c(N)n(Cc2ccccc2)c(=O)[nH]c1=O,6.62% (inactive)
22,COc1ccccc1C(=O)NC(CCSC)C(=O)NNC(=O)c1csc(N2CCOCC2)n1 (configuration not stated),-15.3% (inactive)
23,CCN(CC)CCN1C(=O)C(=O)/C(=C(/O)c2ccccc2)C1c1ccccc1F (configuration not stated),19.4% (inactive)

row,Compound,inhibition
1,O=C(Nc1cccnc1)c1ccc(Cl)c([N+](=O)[O-])c1,52.4% (inactive)
2,CC(O)c1cccc(NC(=O)Cc2cccc3ccccc23)c1 (configuration not stated),0.246% (inactive)
3,O=C(N/C(=C/c1ccc(Cl)cc1)C(=O)N1CCCCC1)c1ccco1,5.11% (inactive)
4,COc1ccc(OC)c(CNC(=O)Cn2nc(C)c3c(C)n(-c4ccc(C)cc4)nc3c2=O)c1,26.2% (inactive)
5,CCOc1ccc(CN2CCNC(=O)C2CC(=O)NCCCC2CCCC2)cc1 (configuration not stated),19% (active)
6,O=[N+]([O-])c1ccc2nc(-c3ccccn3)[nH]c2c1,102% (active)
7,Cc1cccc(C(=O)Nc2nnc(Cc3c[nH]c4ccccc34)s2)c1,-6.89% (inactive)
8,Cc1nc(N)nc(SCc2ccc([N+](=O)[O-])cc2)c1N,-4.97% (inactive)
9,CC(=NCc1ccco1)C1=C(O)c2ccccc2C1=O,31.2% (inactive)
10,N#Cc1ccc(CSc2nnc(-c3ccccn3)n2-c2ccc(Cl)cc2)cc1,9.81% (inactive)
11,COc1cc(/C=C2\CCCc3c2nc2ccccc2c3C(=O)O)cc(Cl)c1O,-3.8% (inactive)
12,CCCOc1ccc(C2=CSC3=NCCN23)cc1Cl,-7.6% (inactive)
13,COc1ccccc1OCc1nnc(SCC(N)=O)n1-c1ccccc1,7.34% (inactive)
14,COc1cc(/C=C2/C(=O)ON=C2C)ccc1OCc1cccc(F)c1,55.1% (active)
15,Cc1cc(OC(C)C(=O)NC2CC(C)(C)NC(C)(C)C2)c2c(C)cc(=O)oc2c1 (configuration not stated),-4.82% (inactive)
16,COc1ccc(NC(=O)CC(NC(C)c2ccccc2)C(=O)O)cc1 (configuration not stated),-9.37% (inactive)
17,C=CCN1CN(S(=O)(=O)c2ccc(OC)cc2)c2nc3ccccc3nc21,8.86% (inactive)
18,O=C(CSCC(=O)Nc1cccc([N+](=O)[O-])c1)Nc1ccccc1,7.24% (inactive)
19,CCCC(=O)Nc1ccc(C(=O)N/N=C/c2ccc[nH]2)cc1,13% (inactive)
20,Cc1cc(C(=O)NC2CC(C)(C)Cc3c2cnn3-c2ccccc2)n[nH]1 (configuration not stated),-14.3% (inactive)
21,O=C(CN(C(=O)CNC(=O)c1cccs1)c1cccc(F)c1)NC1CCCCC1,-5.58% (inactive)
22,COc1ccc(CN(C)C(=O)Cc2c[nH]c3ccccc23)c(OC)c1OC,-4.06% (inactive)
23,COc1ccccc1OCCOc1ccc(/C=C2\C(=N)N3N=C(C)SC3=NC2=O)cc1,2.39% (inactive)

row,Compound,inhibition
1,C=CCn1cc(Cl)cc(C(=O)Nc2ccccc2)c1=O,16.8% (inactive)
2,CCC(C)N1C(=S)SC(C)(C)C1N(O)C(=O)NC1CCCCC1 (configuration not stated),-10.6% (inactive)
3,O=c1c2ccccc2nc(N/N=C/c2ccccc2)n1O,4.04% (inactive)
4,O=C(N/N=C/c1cccnc1)c1ccc(NC(=O)c2ccc(F)cc2)cc1,12.4% (inactive)
5,Nc1ccc(S(=O)(=O)Nc2nccc(/C=C/c3ccc(Br)s3)n2)cc1,2.79% (inactive)
6,COc1cccc(C(=O)NNC(=O)/C=C/c2ccccc2)c1,-15.7% (inactive)
7,Cc1ccc(-n2c(C)nnc2SCC(=O)NC2CC2)cc1,-29.3% (inactive)
8,CC(=O)c1ccc(NC(=O)c2cc(-c3cccs3)on2)cc1,35.3% (inactive)
9,COc1ccccc1CNS(=O)(=O)c1ccc(C)cc1,11.5% (inactive)
10,C/C(=N\NC(=O)Cc1ccc(Cl)cc1)c1ccccn1,13.2% (inactive)
11,COc1ccc2c3c(c(=O)oc2c1)C1O[C@](CCCCN2C(=O)c4ccccc4C2=O)(Cc2c1ccc1ccccc21)O3,inactive
12,Cc1ccc(NC(=O)C2CCCN2S(=O)(=O)c2cccc3cccnc23)c(C)c1 (configuration not stated),-11.1% (inactive)
13,N#Cc1c(NC(=O)C2CCCO2)sc2c1CCCCC2 (configuration not stated),82.7% (active)
14,O=C(Nc1ccc(CN2CCOCC2)cc1)c1cc(Cl)ccc1Cl,-2.33% (inactive)
15,CC(=O)c1cccc(NC(=O)c2cc(C)nn2-c2ccccc2)c1,30.5% (inactive)
16,CCc1ccc(OCC(=O)OC(C)C(=O)NC2CC2)cc1 (configuration not stated),-3.01% (inactive)
17,Cn1c(CCCOc2ccc(Cl)cc2Cl)n[nH]c1=S,57.3% (active)
18,CCOc1ccc(S(=O)(=O)N2CCCC(C(=O)N3CCC(C(N)=O)CC3)C2)cc1Cl (configuration not stated),15.1% (inactive)
19,COC(=O)c1sc(NC(=O)c2csc3c2CCCC3)nc1C,76.1% (active)
20,CC(C)CNC(=S)NNC(=O)c1nn(C)cc1Cl,4.35% (inactive)
21,Cc1csc(=NC(=O)c2ccccc2)n1CCO,-11% (inactive)
22,COc1ccc(-c2ocnc2C(=O)Nc2ccc3c(c2)CCC3)cc1,-10.8% (inactive)
23,CCc1ccc(Nc2nnc(SCC(=O)c3ccc4c(c3)NC(=O)CO4)s2)cc1,32.3% (inactive)

row,Compound,inhibition
1,O=C(Nc1c2c(nn1-c1cccc(Cl)c1)CS(=O)(=O)C2)c1cccs1,2.33% (inactive)
2,COc1cccc(-c2cc(C(=O)N/N=C/c3ccc(OC)c(COC(C)=O)c3)c3ccccc3n2)c1,13.2% (inactive)
3,COC(=O)c1cc(OCC(=O)NC2CCCc3ccccc32)cc(C(=O)OC)c1 (configuration not stated),-5.73% (inactive)
4,COCCCNC(=O)Cn1cc(C(=O)C2CC2)c2ccccc21,-8.71% (inactive)
5,O=C(CSc1nc(Nc2ccccc2)nc(N2CCOCC2)n1)Nc1cc(Cl)ccc1O,-4.02% (inactive)
6,CN(Cc1ccccn1)Cc1nc(-c2ccc(Cl)cc2)no1,31.7% (inactive)
7,C[C@H]1[C@H]2c3nc4ccccc4n3C[C@H]1ON2C1CCCCC1,-7.22% (inactive)
8,Nc1nc(Nc2ccccc2F)nc(NC2CCCCC2)c1[N+](=O)[O-],2.97% (inactive)
9,Cc1ccc(NC(=O)Cn2nc(C)c3ccccc3c2=O)c(C)c1,10.2% (inactive)
10,COc1ccc(C)cc1NC(=S)N1CCOCC1,-10.3% (inactive)
11,CCOC(=O)c1sc(=NC(=O)c2ccc(Br)cc2)n(C)c1C,-5.35% (inactive)
12,Cc1cc(C(=O)COC(=O)C2CC2)c(C)n1-c1ccc(F)cc1,52.6% (active)
13,CC(=O)c1cccc(OCc2cc(C(=O)NC(C)Cc3cccnc3)no2)c1 (configuration not stated),36.9% (inactive)
14,CC1CN(C(=S)Nc2ccccc2F)CC(C)O1 (configuration not stated),-12% (inactive)
15,O=C1CCCC(O)=C1N=Nc1ccc2ncsc2c1,87.8% (active)
16,CC(C)C(=O)N1CC(=O)Nc2ccc(F)cc2C1c1ccc(F)cc1 (configuration not stated),-3.75% (inactive)
17,COC(=O)CSc1nnc(NC(=O)CCc2ccccc2)s1,10.7% (inactive)
18,Cn1ccnc1SCC(=O)Nc1ccc2c(c1)OCCO2,7.65% (inactive)
19,Brc1ccc(-c2csc(N/N=C/c3cccnc3)n2)cc1,37% (inactive)
20,Cc1ccc(C(=O)NCC(=O)NCc2cc(=O)n(C)c(=O)n2C)cc1,-10.2% (inactive)
21,O=C(CN1C(=O)c2cccnc2Oc2ccc(Cl)cc21)NCCc1ccccc1,3.75% (inactive)
22,COc1cc(OC)c(S(=O)(=O)Nc2ccccc2C(=O)O)cc1S(=O)(=O)Nc1ccccc1C(=O)O,7.19% (inactive)
23,COC(=O)CSc1nccc(-c2cccs2)n1,46.2% (inactive)
